Test results taken from PubChem BioAssay (Tox21).
Values without a mark were called inactive. Results filed as inconclusive are left out. Where a call stands in place of a potency, no number is given. The source made the active and inactive calls. Unless noted, the call rests on the fitted dose curve; in most records, active means well fitted curve in the direction sought with a large enough effect in the repeat runs; inconclusive means weak or mixed curves; inactive means no such curve, though single readings can be large; an effect the other way counts as inactive or inconclusive.

How the values were obtained:
[1] = qHTS assay for small molecules that induce genotoxicity in human embryonic kidney cells expressing luciferase-tagged ATAD5 (AID 651632); further: nearly all actives have a fitted effect of over 15% in size; further: potency means the concentration at half of the fitted maximal effect
Method in brief: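 Genotoxicity read-out via ATAD5-luciferase: HEK293T cells, 16 hr compound incubation at 37C, Amplite detection.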

[2] = qHTS assay for small molecule agonists of the p53 signaling pathway - cell viability (AID 651633; calls by dose curve;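 further: p53RE-bla HCT reporter cells with a stable beta-lactamase p53 reporter; series mostly up to about 83 µM; nearly all actives have a fitted effect of over 30% in size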)
Method in brief: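 p53RE-bla cells were treated with compound for 16 hours at 37 C. Cytotoxicity was then measured as CellTiter-Glo luminescence after 30 min at room temperature.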

[3] = qHTS assay for small molecules that induce genotoxicity in human embryonic kidney cells expressing luciferase-tagged ATAD5 - cell viability (AID 651634; calls by dose curve; further: nearly all actives have a fitted effect of over 25% in size; further: potency means the concentration at half of the fitted maximal effect)
Method in brief: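 Live-cell protease activity (CellTiter-Fluor, fluorescence) indicates viability. HEK293T cells with luciferase-tagged ATAD5; 15.5 hr compound treatment at 37C.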

[4] = qHTS assay for small molecule disruptors of the mitochondrial membrane potential - cell viability (AID 720634; calls by dose curve;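 further: human HepG2 liver cancer cells; series mostly up to about 83 µM; nearly all actives have a fitted effect of over 20% in size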)
Method in brief: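 Human hepatoma HepG2 cells were treated for 1 hr with test chemicals, then given m-MPI dye and CellTiter-Glo. Cell viability reflects luminescence proportional to cellular ATP.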

[5] = qHTS assay for small molecule disruptors of the mitochondrial membrane potential (AID 720635); further: potency means the concentration at half of the fitted maximal effect
Method in brief: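 HepG2 cells exposed to compound 1 hr at 37C, then Mito-MPS dye 30 min. Ratio read of aggregate (540/590 nm) versus monomer (490/535 nm) fluorescence.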

[6] = qHTS assay to test for compound auto fluorescence at 590 nm (red) in HepG2 cells (AID 720674)
Method in brief: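 HepG2 cells, 2,000 per well in MEM with 10% FBS, attached overnight at 37 C, then got 23 nL compound or DMSO. After 1 hr at 37 C, 5% CO2, red fluorescence was read at 540/590 nm against Rose Bengal sodium as reference.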

[7] = qHTS assay to test for compound auto fluorescence at 535 nm (green) in HepG2 cells (AID 720675)
[8] = qHTS assay to test for compound auto fluorescence at 460 nm (blue) in HEK293 cells (AID 720678)
Method in brief: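 After cell attachment (4-5 hr, 37C), compounds were pinned onto HEK293 monolayers in 10% dialyzed FBS medium. The blue channel (405/460 nm) was read following overnight culture. Equivalency was calculated against triamterene.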

[9] = qHTS assay to test for compound auto fluorescence at 590 nm (red) in HEK293 cells (AID 720679)
Method in brief: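 Plates of HEK293 cells (10% dialyzed FBS) are treated with 23 nL compound or DMSO vehicle after a 4-5 hr attachment period, incubated overnight at 37C, and read for red fluorescence at 540/590nm.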

[10] = qHTS assay for small molecule agonists of the p53 signaling pathway (AID 651631; calls by dose curve; further: nearly all actives have a fitted effect of over 15% in size)
Method in brief: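 We treat p53RE-bla HCT-116 cells with compounds for 16 h at 37 °C, add LiveBLAzer B/G FRET substrate for 2 h at room temperature, and measure fluorescence intensity.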

CCN(CC)C(C)CN1c2ccccc2Sc2ccccc21 (configuration not stated)
Potency [1]: inactive | Potency [2]: inactive | Potency [3]: inactive | Potency [4]: inactive | Potency [5]: inactive | fluorescence, relative to Rose Bengal [6]: 0.373% [at 18.6 µM] | fluorescence, % of fluorescein control [7]: 0.0339% [at 18.6 µM] | fluorescence, % of triamterene [8]: -0.0331% [at 18.6 µM] | fluorescence, % of fluorescent control [9]: -0.0946% [at 18.6 µM]

CCCCCC(CO)CCC (configuration not stated)
Potency [1]: inactive | Potency [2]: inactive | Potency [3]: inactive | Potency [4]: inactive | Potency [5]: inactive | outcome [6]: inactive | outcome [7]: inactive | Potency [8]: inactive | outcome [9]: inactive

CCN(CC)CCOC(=O)C1(c2ccccc2)CCCC1
Potency [10]: inactive | Potency [1]: inactive | Potency [4]: inactive | outcome [6]: inactive | outcome [7]: inactive | Potency [8]: inactive | outcome [9]: inactive

NC1CCN(c2nc3c(cc2F)c(=O)c(C(=O)O)cn3-c2ccc(F)cc2F)C1 (configuration not stated)
Potency [1]: inactive | Potency [2]: inactive | Potency [3]: inactive | Potency [4]: inactive | Potency [5]: inactive | outcome [6]: inactive | outcome [7]: inactive | Potency [8]: inactive

O=C1c2cccc(O)c2C(=O)c2c(O)cc(CO)cc21
Potency [1]: inactive | Potency [2]: inactive | Potency [3]: inactive | Potency [4]: inactive | Potency [5]: 0.864 µM (active) | outcome [6]: inactive | outcome [7]: inactive | Potency [8]: inactive | outcome [9]: inactive

CC(C)c1ccc2c(C(C)C)cc(C(C)C)c(S(=O)(=O)O)c2c1
Potency [1]: inactive | Potency [2]: inactive | Potency [3]: inactive | Potency [4]: inactive | Potency [5]: inactive | outcome [6]: inactive | outcome [7]: inactive | Potency [8]: inactive | outcome [9]: inactive

O=C(C(=O)c1ccc(Br)cc1)c1ccc(Br)cc1
Potency [10]: inactive | Potency [1]: inactive | Potency [3]: inactive | Potency [4]: inactive | fluorescence, relative to Rose Bengal [6]: -0.609% [at 18.6 µM] | fluorescence, % of fluorescein control [7]: 0.0081% [at 18.6 µM] | fluorescence, % of triamterene [8]: 0.126% [at 18.6 µM] | fluorescence, % of fluorescent control [9]: 0.203% [at 18.6 µM]

O=C(NN1CCCC1)NS(=O)(=O)c1ccc(Cl)cc1
Potency [1]: inactive | Potency [2]: inactive | Potency [3]: inactive | Potency [4]: inactive | Potency [5]: inactive | outcome [6]: inactive | outcome [7]: inactive | Potency [8]: inactive | outcome [9]: inactive

COc1cc(C(C)(C)C)c(O)c(C(C)(C)C)c1
Potency [1]: inactive | Potency [2]: inactive | Potency [3]: inactive | Potency [4]: inactive | Potency [5]: 27.3 µM (active) | outcome [6]: inactive | outcome [7]: inactive | Potency [8]: inactive | outcome [9]: inactive

CN1CCC(OC(c2ccccc2)c2ccccc2)CC1
Potency [1]: inactive | Potency [2]: inactive | Potency [3]: inactive | Potency [4]: inactive | fluorescence, relative to Rose Bengal [6]: -0.513% [at 18.6 µM] | fluorescence, % of fluorescein control [7]: -0.0945% [at 18.6 µM] | fluorescence, % of triamterene [8]: -0.105% [at 18.6 µM] | fluorescence, % of fluorescent control [9]: 0.0005% [at 18.6 µM]

CC(C)NCC(O)COc1ccc(CC(N)=O)cc1 (configuration not stated)
Potency [1]: inactive | Potency [2]: inactive | Potency [3]: inactive | Potency [4]: inactive | outcome [6]: inactive | outcome [7]: inactive | Potency [8]: inactive | outcome [9]: inactive

CN1CCN(C2=Nc3cc(Cl)ccc3Nc3ccccc32)CC1
Potency [1]: inactive | Potency [2]: inactive | Potency [4]: inactive | outcome [6]: inactive | outcome [7]: inactive | Potency [8]: inactive | outcome [9]: inactive

CC(=O)/C=C/C1C(C)=CCCC1(C)C (configuration not stated)
Potency [1]: inactive | Potency [2]: inactive | Potency [4]: inactive | outcome [6]: inactive | outcome [7]: inactive | Potency [8]: inactive

CN1CCC(=C2c3ccccc3CCc3sccc32)CC1
Potency [1]: inactive | Potency [2]: inactive | Potency [3]: inactive | Potency [4]: inactive | outcome [6]: inactive | outcome [7]: inactive | Potency [8]: inactive

O=C(NS(=O)(=O)/C=C/c1cccs1)c1ccc(F)cc1Br
Potency [1]: 1.37 µM (active) | Potency [2]: inactive | Potency [4]: inactive | Potency [5]: 61.1 µM (active) | outcome [6]: inactive | outcome [7]: inactive | Potency [8]: inactive | outcome [9]: inactive

Cc1cc(C)c(S(=O)(=O)O)cc1N=Nc1cc(S(=O)(=O)O)c2ccccc2c1O
Potency [1]: inactive | Potency [2]: inactive | Potency [3]: 48.6 µM (active) | Potency [4]: inactive | outcome [6]: inactive | outcome [7]: inactive | Potency [8]: inactive | outcome [9]: inactive

CCN(CC)CCOc1ccc2c(c1)C(=O)c1cc(OCCN(CC)CC)ccc1-2
Potency [1]: inactive | Potency [2]: inactive | Potency [4]: inactive | Potency [5]: inactive | outcome [6]: inactive | outcome [7]: inactive | Potency [8]: inactive | outcome [9]: inactive

CC(=O)O[C@@H]1C(=O)O[C@@H]2[C@H]1OC(=O)[C@@H]2OC(C)=O
Potency [1]: inactive | Potency [2]: inactive | Potency [3]: inactive | Potency [4]: inactive | outcome [6]: inactive | outcome [7]: inactive | Potency [8]: inactive | outcome [9]: inactive

COCCCCCCCCOCCC[Si](C)(O[Si](C)(C)C)O[Si](C)(C)C
Potency [1]: inactive | Potency [2]: inactive | Potency [5]: 4.86 µM (active) | outcome [6]: inactive | outcome [7]: inactive | Potency [8]: inactive

CCOC(=O)CC(C)C
Potency [1]: inactive | Potency [2]: inactive | Potency [4]: inactive | outcome [6]: inactive | outcome [7]: inactive | Potency [8]: inactive | outcome [9]: inactive

c1ccc(-c2nc[nH]c2-c2ccccc2)cc1
Potency [1]: inactive | Potency [2]: inactive | Potency [3]: inactive | Potency [4]: inactive | outcome [6]: inactive | outcome [7]: inactive | Potency [8]: inactive | outcome [9]: inactive

O=C(O)C(c1ccc(Cl)cc1)c1ccc(Cl)cc1
Potency [1]: inactive | Potency [2]: inactive | Potency [3]: inactive | Potency [4]: inactive | outcome [6]: inactive | Potency [8]: inactive | outcome [9]: inactive

COC(=O)C(C)=O
Potency [1]: inactive | Potency [2]: inactive | Potency [3]: inactive | Potency [4]: inactive | outcome [6]: inactive | outcome [7]: inactive | Potency [8]: inactive | outcome [9]: inactive

COC(=O)CSc1cc(N=c2sc(=O)n3n2CCCC3)c(F)cc1Cl
Potency [1]: inactive | Potency [2]: inactive | Potency [4]: inactive | outcome [6]: inactive | outcome [7]: inactive | Potency [8]: inactive | outcome [9]: inactive

CN(c1nccc(=O)[nH]1)C1CCN(c2nc3ccccc3n2Cc2ccc(F)cc2)CC1
Potency [1]: inactive | Potency [2]: inactive | Potency [3]: inactive | Potency [4]: inactive | outcome [6]: inactive | Potency [8]: inactive

CCCCOC(=O)/C=C\C(=O)OCCCC
Potency [1]: inactive | Potency [2]: inactive | Potency [3]: inactive | Potency [4]: inactive | outcome [6]: inactive | outcome [7]: inactive | Potency [8]: inactive | outcome [9]: inactive
